Compound activity deposited in PubChem BioAssay by National Center for Advancing Translational Sciences (NCATS).
Most compounds without a hit are left out; they make up all but 15% or so of the library.
TDP1 cell noCPT = qHTS for Inhibitors of human tyrosyl-DNA phosphodiesterase 1 (TDP1): qHTS in cells in absence of CPT. DT40 Tdp1-/- hTDP1 cells, no CPT, ATP luminescence, 48 h. Potency, µM (series often up to 46.2 µM), for the others: top-dose activity change, negative = growth inhibition, actives largely listed as inhibitors. actives 15% (n = 420,000); further: nearly all actives have a fitted effect of over 55% in size
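Seeded 400 DT40-hTDP1 cells/well (vehicle DMSO, no 20 nM CPT); pinned compounds; ≥48 hr at 37 °C; CellTiter-Glo luminescence as viability measure.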
VP16 counter = VP16 counterscreen qHTS for inhibitors of ROR gamma transcriptional activity; Drosophila S2 Gal4-VP16 UAS-luciferase, luminescence, 20 h; Potency, µM (highest dose often 53.6 µM), without a hit: at the top dose activity, negative = inhibition, hits mostly inhibitors; actives 3.5% (n = 310,000);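 further: Gal4-VP16 expression switched on by copper sulfate through the metallothionein promoter; nearly all actives have a fitted effect of over 50% in size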
12-LOX inh = Primary qHTS assay for inhibitors of human arachidonate 12S-lipoxygenase (ALOX12): Round 2 | actives 1.1% (n = 580,000) | Potency, µM (top dose mostly 108 µM), for inactives: at the highest dose activity change, negative = inhibition, hits mostly inhibitors | purified 12hLO, xylenol orange hydroperoxide absorbance | AID 1671190, 2021
Target sequence (P18054 whole entry, looked up): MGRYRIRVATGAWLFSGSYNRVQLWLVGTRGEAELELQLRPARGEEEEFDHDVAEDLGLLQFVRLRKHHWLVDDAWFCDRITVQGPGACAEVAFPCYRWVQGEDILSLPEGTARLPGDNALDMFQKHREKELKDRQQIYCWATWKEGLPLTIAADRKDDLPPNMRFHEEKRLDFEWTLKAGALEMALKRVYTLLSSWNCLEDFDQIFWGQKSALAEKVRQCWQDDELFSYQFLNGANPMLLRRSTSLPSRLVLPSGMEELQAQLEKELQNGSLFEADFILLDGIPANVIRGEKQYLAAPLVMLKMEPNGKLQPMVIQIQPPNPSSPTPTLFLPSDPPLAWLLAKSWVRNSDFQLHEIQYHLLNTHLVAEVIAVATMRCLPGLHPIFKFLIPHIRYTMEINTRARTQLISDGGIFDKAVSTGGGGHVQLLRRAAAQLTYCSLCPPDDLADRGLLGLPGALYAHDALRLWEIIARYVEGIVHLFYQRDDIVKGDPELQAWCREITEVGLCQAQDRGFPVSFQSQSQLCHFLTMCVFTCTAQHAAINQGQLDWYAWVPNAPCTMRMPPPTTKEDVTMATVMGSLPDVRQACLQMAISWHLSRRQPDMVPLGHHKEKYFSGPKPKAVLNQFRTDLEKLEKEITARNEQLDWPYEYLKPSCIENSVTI
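Purified human 12hLO (150 nM final) in 25 mM Hepes, 0.01% Triton X-100, pH 7.0 was preincubated 15 min at room temperature with compound. Then 40 uM arachidonic acid was added, 30 min. Hydroperoxide was read by Fe-XO absorbance ratio 573/405 nm.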
DT40 TDP1 CPT = qHTS for Inhibitors of human tyrosyl-DNA phosphodiesterase 1 (TDP1): qHTS in cells in presence of CPT; chicken DT40 Tdp1-/-;hTDP1 cells + 20 nM CPT, ATP luminescence, 48 h; actives 12% (n = 420,000); Potency, µM (top dose mostly 46.2 µM), for inactives: top-dose activity change, negative = growth inhibition, usual class: inhibitors; AID 686979, 2013; further: nearly all actives have a fitted effect of over 55% in size
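Chicken DT40 Tdp1-/- cells complemented with human TDP1, 400 cells/well, exposed to compounds plus 20 nM camptothecin for at least 48 h at 37 C; viability read as ATP content by CellTiter-Glo luminescence.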
RORgamma inh = qHTS for inhibitors of ROR gamma transcriptional activity. Nuclear receptor ROR-gamma (Mus musculus), P51450. Drosophila S2 Gal4-RORgamma UAS-luciferase reporter, 20 h. Potency, µM (highest dose often 53.6 µM), for the others: top-dose activity change, negative = inhibition, most hits filed as inhibitors. actives 5.4% (n = 310,000). AID 2551, 2010; further: nearly all actives have a fitted effect of over 60% in size
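Compounds are pin-transferred onto Drosophila Schneider cells expressing a copper-inducible Gal4–ROR gamma transactivation domain fusion. After 1 hr, copper sulfate is added to 700 uM final; luciferase is read 20 hr later.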
ELG1 DNA repair = qHTS screen for small molecules that inhibit ELG1-dependent DNA repair in human embryonic kidney (HEK293T) cells expressing luciferase-tagged ELG1 | AID 504467, 2011 | HEK293T ELG1-luciferase reporter, luminescence, 16 h; DNA damage induced by 5-fluorouridine | Potency, µM (highest dose often 46.1 µM), inactives show at the top dose activity change, negative = inhibition, usual class: inhibitors | actives 2.3% (n = 330,000); further: nearly all actives have a fitted effect of over 55% in size
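Step one: seed 2,000 cells per well. Step two: pin-transfer compound or DMSO alongside 5-fluorouridine. Step three: incubate 16 hr, 37 °C, 5% CO2. Step four: add ONE-Glo, wait 30 min, read luminescence.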
* hit, by the source's call; ? = inconclusive; . = no result shown; ! = not confirmed by another sample; [ ] = another dose, or the depositor's remark. The call rests on the fitted dose curve; in most records, active means well fitted curve in the direction sought with a large enough effect; inconclusive means small, poorly fitted or top-dose-only effect, or another doubt; inactive means no such curve, though single readings can be large; an effect the other way counts as inactive or inconclusive. On the % scale 0 is the no-effect control and ±100 the full control effect; potency means the concentration at half of the fitted maximal effect.

SMILES	TDP1 cell noCPT	VP16 counter	12-LOX inh	DT40 TDP1 CPT	RORgamma inh	ELG1 DNA repair
O=c1[nH]ccn1C1CCN([S+](=O)([O-])c2cccs2)CC1	.	.	38%[176 µM]	.	.	.
O=C(CNc1nc(Cl)nc2nc[nH]c12)NCCc1c[nH]c2ccc(F)cc12	.	.	3%	.	.	.
COc1ccccc1CNC(=O)C[C@@H]1[C@H](O)CCC2[C@](C)(CO)[C@H](OC(=O)NC3CCCCC3)CC[C@]21C (some centres not stated)	.	.	99%	.	.	.
O=C1c2ccccc2NC(c2cccc(O)c2)N1O (configuration not stated)	15%	7%	?	1%	-31%	2%
Cc1noc(/C=C/c2ccccc2F)c1S(=O)(=O)N1CCC(C(=O)NCC(C)c2ccccc2)CC1 (configuration not stated)	-28%	.	-19%	-12%	.	.
COc1ccc(C(=O)N2CCCOCCNC(=O)[C@@H]3CCCC[C@@H]32)cc1F	.	.	39%	.	.	.
CS(=O)(=O)c1ccc(NC(=O)c2ccccc2-c2ccccc2)cc1	.	.	11%	.	.	.
CCCCc1ccc(Nc2cc(C)nc(-n3nc(C)cc3C)n2)cc1	5.2µM*	.	-14%	4.6µM*	.	.
CC1=Nc2cc(C(=O)N3CCCC3)ccc2Sc2c(C)ccc(C)c21	?	-12%	8%	?	-4%	?
CCS(=O)(=O)c1ccc(NCc2cccc(F)c2)cc1	.	.	-29%	.	.	.
COc1ccc(C2CC(=O)c3cnc(NC(=O)c4ccccc4OC)nc3C2)c(OC)c1 (configuration not stated)	15µM*	-12%	3%	16µM*	7%	?
O=C(Nc1ncc(Br)s1)C(Cc1ccccc1)n1cccc1 (configuration not stated)	?	?	10%[57.4 µM]	?	13µM*	?
Cn1cc(C(=O)N/N=C/C2=C(N3CCOCC3)C(=C\c3ccccc3)/CC2)ccc1=O	?	3%	2%	?	0%	?
O=C(Nc1ccc(Cl)cc1)N1CCN(c2ccc3nnc(-c4ccc(F)cc4)n3n2)CC1	21µM*	-6%[0.365 µM]	-7%	?	32%	4.6µM*
Cc1cc(C)c(C(=O)Nc2ccc3c(c2)OCCO3)c(C)c1	?	.	6%	-9%	.	.
CCOC(=O)N1CCC(NC(=O)C2CCCN(Cc3nc(-c4cccc(C)c4)oc3C)C2)CC1 (configuration not stated)	2.6µM*	?	11%	5.8µM*	21%	?
COc1ccc(CCNC(=O)C(=O)NCC2OCCN2S(=O)(=O)c2ccc(Br)cc2)cc1 (configuration not stated)	0%	?	20%	-4%	36%	?
CC1(C)Cc2c(sc3c2c(=N)n(Cc2ccco2)c(=O)n3Cc2ccccc2)CO1	?	?	4%	18µM*	-39%	12µM*
CCOC(=O)C1=C(C)NC2=C(C(=O)C(C(=O)OCC)C(c3ccco3)C2)C1c1ccccc1C (configuration not stated)	22µM*	.	.	20µM*	.	.
CC1CCCc2c1nc1sc3c(c1c2-c1cccc(F)c1)CCCC3 (configuration not stated)	.	.	-1%	.	.	.
COc1ccc2cc(CN(CC3CCCO3)C(=O)Nc3ccccc3)c(=O)[nH]c2c1 (configuration not stated)	-13%	0%	-6%	?	1%	18µM*
CCCCc1[nH]nc2c1C1(C(=O)Nc3ccccc31)C(C#N)=C(N)O2 (configuration not stated)	.	.	12%	.	.	.
O=C(Cn1c(=O)oc2cc(S(=O)(=O)NCc3ccccc3)ccc21)NCc1ccccc1Cl	9.2µM*	.	-11%	7.3µM*	.	.
O=C(c1ccc2c(c1)N(Cc1cccc(F)c1)C(=O)c1ccccc1S2)N1CCCC1	?	.	?	21µM*	.	.
C[C@H](CO)N1C[C@H](C)[C@@H](CN(C)Cc2ccncc2)Oc2c(NC(=O)C3CCCCC3)cccc2C1=O	?	.	-8%	?	.	11%
SMILES	TDP1 cell noCPT	VP16 counter	12-LOX inh	DT40 TDP1 CPT	RORgamma inh	ELG1 DNA repair
CCOc1cc(/C=C2/NC(=O)NC2=O)cc(Cl)c1OCc1ccc(F)cc1	.	.	-3%	.	.	.
O=C1CCC2(CCNCC2)CN1CCCNc1cccnc1	.	.	5%	.	.	.
O=C(CCN1CCC(c2ccccc2)C1)c1cccs1 (configuration not stated)	2.6µM*	?	?	1.8µM*	?	0%
CCOC(=O)c1sc(NC(C)C)nc1C(F)(F)F	.	.	-9%	.	.	.
COc1ccc(CNC(=O)C(=O)NCC2CCCN2S(=O)(=O)c2cccs2)cc1 (configuration not stated)	?	.	9%	?	.	0%
CC(C)(C)OC(=O)NCc1ccc(NC(=O)c2nc[nH]c2C(=O)N[C@@H](Cc2ccccc2)C(=O)OCc2ccccc2)cc1	?	?	14%	?	7.1µM*	?
CC1CC[C@@]2(OC1)OC1CC3C4CC(O)C5CC(O)CCC5(C)C4CCC3(C)C1[C@@H]2C (some centres not stated)	.	.	3%	.	.	.
COc1ccc(C(=O)/C=C2/C(=O)Nc3ccccc32)cc1OC	4.1µM*	?	-20%	16µM*	?	7%
COc1cc2c(CCNC(C)=O)c[nH]c2cc1O	-4%	.	40µM*!	-3%	.	.
COc1cc(NC(=O)CCc2c(C)nc3c(c(C)nn3-c3ccccc3)c2C)cc(OC)c1OC	12µM*	.	-6%	15µM*	.	.
CC(C)Oc1ccc2c(NC(=O)c3ccc(=O)n(C)n3)nn(CC(F)(F)F)c2c1	.	.	-12%	.	.	.
CCOC(=O)N1CCN(C(=O)CCN2C(=O)/C(=C\c3ccc(OC)c(OC)c3)SC2=S)CC1	-6%	.	0%	-1%	.	.
O=C(c1ccccc1)c1nc[nH]c1C(=O)Nc1ccccn1	-25%	18µM*	?	-15%	13µM*	-1%
Cc1cc(N2CCN(c3ccccc3)CC2)nc(-n2nc(C)cc2C)n1	5.2µM*	1.3µM*	17%	4.6µM*	0.28µM*	?
CCOC(=O)C1CCCN(C(=O)c2cccc(S(=O)(=O)N(Cc3ccccc3)c3ccccc3OC)c2)C1 (configuration not stated)	16µM*	.	10%	23µM*	.	-21%
